Screening data as filed in PubChem BioAssay.
Shown are actives, neighbours in structure and some others; about 4.8% of the full set was active somewhere.
TIM10 inh: inhibits growth of TIM10 yeast strain; S. cerevisiae TIM10 strain growth, BacTiter-Glo luminescence, 24 h; inhibition, % at 10 µM; actives 1.4% (n = 330,000); AID 463195;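 active means inhibition of 40% or more at the single tested concentration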;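 further: wild-type TIM10 isogenic control strain grown at permissive 25 °C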
PfHsp90 set2: inhibits growth of yeast expressing Plasmodium falciparum Hsp90; AID 504621; inhibition, % at 9.4 µM; S. cerevisiae expressing PfHsp90, BacTiter-Glo ATP, 48 h; yeast lacking PDR1 and PDR3 efflux regulators; actives 0.32% (n = 310,000);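 active means every replicate shows inhibition above about 80%, whatever the replicate mean, limit read from the data; inconclusive means mean inhibition reaches the set limit but some replicate falls short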
tim23-1 inh: growth inhibitors of tim23-1 mutant yeast; actives 1.3% (n = 330,000); S. cerevisiae tim23-1 growth, BacTiter-Glo luminescence, 24 h; inhibition, % at 20 µM; AID 463212;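 active means growth inhibition of the mutant yeast at or above 50%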;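 further: temperature-sensitive mutant grown at 25 °C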
SKKanGAS inh: SKKanGAS growth inhibition | S. pyogenes SKKanGAS, kanamycin growth, BacTiter-Glo, 6 h | inhibition, % at 7.5 µM | actives 1.3% (n = 300,000);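 active means mean replicate score, as percent of positive control median, at least 50; inconclusive means mean below 50 but one replicate at or above 50; inactive means mean and every replicate below 50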;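 further: strain carries kanamycin resistance gene driven by streptokinase promoter and grows in 40 µg/ml kanamycin; loss of luminescence reflects streptokinase promoter inhibition or plain growth inhibition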
tim10-1 inh: inhibits growth of tim10-1 mutant yeast; AID 463190; actives 2.2% (n = 330,000); S. cerevisiae tim10-1 ts strain growth, BacTiter-Glo, 24 h; inhibition, % at 20 µM;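 active means inhibition of at least 40%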;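 further: mutant grown at 25 °C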
NALP1 yeast inh: inhibitors of NALP1 inflammasome in yeast. S. cerevisiae NALP1/ASC/caspase-1 growth, X-gal OD620, 72 h. inhibition, % at 10 µM. actives 0.61% (n = 280,000). AID 2071; in the data active means inhibition mostly above about 24%, no sharp cut-off; inactive means mostly below about 32%
Hits are given with their value; - = inactive; ? = inconclusive; . = no result shown.

SMILES | TIM10 inh | PfHsp90 set2 | tim23-1 inh | SKKanGAS inh | tim10-1 inh | NALP1 yeast inh
NC(=O)[C@@H]1CC2(CC(c3cccc(NC(=O)[C@H]4CCC(=O)N4)c3)=NO2)CN1C(=O)COc1ccc(Cl)cc1 (stereo partly drawn) | - | - | - | - | - | .
COc1cccc(/C=C/C(=O)OCC(=O)c2c[nH]c3ccccc23)c1 | - | - | - | . | - | .
COc1ccc(-c2nn(CCC#N)cc2/C=N/O)cc1OC | - | - | - | - | - | -
COc1ccc(/C=C2/CCC(CN3CCOCC3)C2=O)cc1 (stereo not drawn) | . | 146 | . | . | . | .
CN(C)c1ccc(C2C=C(c3ccc(Cl)cc3OC(F)F)Nc3ncnn32)cc1 (stereo not drawn) | - | - | - | 87 | - | -
COc1ccc(/C=C2\Sc3ccc(C(=O)N4CCc5ccccc5C4)cc3N(C)C2=O)cc1 | - | . | - | 103 | - | -
CNC(=S)NNS(=O)(=O)c1ccc(OC)cc1OC | - | - | - | - | - | -
Cc1ccc(-c2csc(N3C(=N)SCC3=O)n2)cc1 | - | . | - | - | - | .
O=C(NCC1CCCO1)c1cc([N+](=O)[O-])ccc1N1CCC(Cc2ccccc2)CC1 (stereo not drawn) | - | 97 | - | . | - | .
COc1ccccc1C(=O)C1CCCN(C(=O)c2ccccc2C(C)=O)C1 (stereo not drawn) | - | - | - | - | - | 27
O=S(=O)(/C=C/c1ccccc1)NC1CCCCCCC1 | - | 88 | - | - | - | -
CC(=O)Nc1ccc(SCC(=O)c2cc(C)ccc2C)cc1 | - | - | - | - | - | -
Cc1ccc2nc(-c3ccc(NS(=O)(=O)c4ccc(F)c(F)c4)cc3)sc2c1 | . | - | . | 76 | . | -
O=C1CCc2ccccc2O1 | - | - | - | . | - | .
N=C1SCC(=O)N1c1ncc(Cc2ccc(F)cc2)s1 | - | - | - | 74 | - | -
CN1CCN(C(=O)CCCN2C(=O)/C(=C/c3ccccc3)SC2=S)CC1 | - | - | - | - | - | -
COc1ccc(/C=N/NC(=O)CCn2cnc(-c3ccccc3)c2-c2ccccc2)cc1 | - | - | - | 105 | - | -
CCOc1ccc(-n2c(O)c(/C=N/NC(=O)C3COc4ccccc4O3)c3ccccc3c2=O)cc1 (stereo not drawn) | - | - | - | 73 | - | -
Cc1ccc(SCCNC(=S)Nc2ccc(C)c(C)c2)cc1 | - | - | - | - | - | -
Cc1sc2nc[nH]c(=O)c2c1-c1ccc(F)cc1 | - | - | - | - | - | -
CCc1ccc(OCC(=O)N2CC(C(=O)OC)Oc3ccccc32)cc1 (stereo not drawn) | - | - | - | - | - | -
CCOC(=O)Cc1csc(NC(=O)c2cc(=O)c3ccccc3o2)n1 | - | - | - | - | - | -
Cn1c(=S)[nH]c2sc3c(c2c1=O)CCC(C(C)(C)C)C3 (stereo not drawn) | - | - | - | 79 | - | -
O=C(NCCCN1CCOCC1)c1sc2cc(F)ccc2c1Cl | - | - | - | - | - | -
COc1cc(OC)cc(-c2nnc(NC(=O)c3ccc4c(c3)OCCO4)o2)c1 | - | - | - | 109 | - | -
SMILES | TIM10 inh | PfHsp90 set2 | tim23-1 inh | SKKanGAS inh | tim10-1 inh | NALP1 yeast inh
CCOc1ccccc1NC(=S)NC(=O)C1CC1 | - | - | - | - | - | 26
CCC(C)Sc1ccc(-c2nc3ccc(C)cn3c2NC2CCCCC2)cc1 (stereo not drawn) | - | . | - | - | - | .
CCC(=O)N1CCN(c2ccc(NC(=O)c3ccc(N4CCOCC4)c([N+](=O)[O-])c3)cc2)CC1 | - | - | - | - | - | 38
Nc1ncc(Br)cc1S(=O)(=O)Nc1cc(C(F)(F)F)cc(C(F)(F)F)c1 | - | - | - | 64 | - | -
CCc1cccc(CC)c1NC(=O)CSc1nnc(C2CC2)n1N | - | - | - | . | - | .
CCCCCC(=O)Nc1sc(C)c(C)c1C#N | - | - | - | - | - | -
Cn1c(/N=C/c2ccccc2[N+](=O)[O-])nc2ccccc21 | - | - | - | - | - | -
O=C(CCC(=O)Nc1ccc(Br)cc1)N/N=C/c1ccccc1O | - | - | - | 83 | - | -
O=C(N/N=C/c1cc(Cl)ccc1O)c1ccncc1 | - | - | - | 99 | - | -
CCCSc1nc2c(c(=O)n1CC)SC(C)C2 (stereo not drawn) | - | - | - | - | - | -
COC(=O)c1ccccc1NC(=O)CSc1n[nH]c(-c2cccnc2)n1 | - | - | - | - | - | 33
Cc1ccc(OCc2ccc(C(=O)NN)o2)cc1C | - | - | - | - | - | -
CCN(CC(=O)NCc1cccs1)c1ccc(S(=O)(=O)N2CCN(C)CC2)cn1 | - | - | - | - | - | 39
Cc1ccnc2nc(C(=O)Nc3ccc(N4CCOCC4)cc3)nn12 | - | - | - | - | - | .
C/C(=N\NC(=O)c1ccc(C)cc1C)c1ccc2c(c1)OCO2 | - | - | - | - | - | -
CC1(C)C(=O)OC(c2cccc([N+](=O)[O-])c2)C2(CCCCC2)C1=O (stereo not drawn) | - | - | - | - | - | -
CC(C)Cc1nnc(NS(=O)(=O)Cc2ccccc2)s1 | - | - | - | - | - | 44
COc1cc(/C=N/Nc2nc3ccccc3s2)cc([N+](=O)[O-])c1O | - | - | - | 54 | - | -
CCOC(=O)C1=C(C)NC(C)=C(C(=O)OCC)C1c1ccc([N+](=O)[O-])s1 | - | - | - | 51 | - | -
COc1ccc(S(=O)(=O)N2CCCC(C(=O)NC3CCCCC3)C2)cc1 (stereo not drawn) | - | - | - | - | - | 34
COc1ccc(-c2nc(C)ncc2N=Nc2ccccc2)cc1 | - | - | - | - | - | -
CCOC(=O)c1ccc(NC(=O)C2CC(=O)N=C(N)S2)cc1 (stereo not drawn) | - | . | - | - | - | -
COc1ccc(/C=c2\s/c(=C/C(=O)c3ccc(C)cc3)[nH]c2=O)cc1OC | - | - | - | 62 | - | -
CN(/N=C/c1ccc(O)cc1O)c1nc(-c2ccccc2)cc(-c2ccccc2)n1 | - | - | - | 71 | - | -
O=C(CCc1ccccc1)NNC(=S)NC(=O)c1ccc(Cl)cc1 | - | . | - | 60.7 | - | -
CCC1(CC)C(=O)N(C)C(=O)NC1=Nc1ccc(OC)cc1 | - | - | - | - | - | 41
CCC(=O)NC(c1ccco1)c1cc(Cl)c2ccccc2c1O (stereo not drawn) | - | - | - | . | - | .
CCn1c(SCC(=O)OC(C)C)nnc1-c1cccc(Cl)c1 | - | - | - | - | - | -
Cc1[nH]c2ccccc2c1C(c1ccccn1)c1c(C)[nH]c2ccccc12 | - | - | - | 72 | - | -
CC(NCc1ccc(F)cc1)C(=O)NC1CCCCC1 (stereo not drawn) | - | - | - | - | - | 44
